# Active and inactive are the calls of the source. How the source made its calls: active means hit-call score of the fitted dose curve at least 0.9, where 1 is the maximum; inactive means score below 0.9.
# Legend:
# [1] = CEETOX_H295R_PROG: CeeTox H295R High-throughput Steroidogenesis Assay for Progesterone (PROG) (AID 2283442); settings: actives raise or lower the signal;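 on AC50: human H295R adrenal cells primed with 10 µM forskolin before dosing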
# Summary of the method: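 Progesterone secreted by human H295R cells was measured by LC-MS/MS following 48 h chemical exposure at 0.1% DMSO, preceded by 48 h forskolin (10 uM) stimulation. Same-well MTT viability; cytotoxic concentrations diluted 10- or 100-fold and retested.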
# [2] = read-out: Tumor necrosis factor receptor superfamily member 6 (Homo sapiens) (UniProt P25445); assay: LTEA_HepaRG_FAS: Life Technologies and Expression Analysis (LTEA) Assay for Fas cell surface death receptor (FAS) using HepaRG (AID 2283447); settings: mRNA level, 48 h; actives raise or lower the signal
# Summary of the method: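 Differentiated HepaRG cells in serum-free induction medium were exposed 48 h to 8 half-log concentrations up to 100 uM in 0.5% DMSO, in duplicate. FAS mRNA was measured by qRT-PCR normalised to ACTB, GAPDH and POLR2A; bidirectional fit versus DMSO.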
# [3] = read-out: Fatty acid synthase (Homo sapiens) (UniProt P49327); assay: LTEA_HepaRG_FASN: Life Technologies and Expression Analysis (LTEA) Assay for Fatty Acid Synthase (FASN) using HepaRG (AID 2283448); settings: mRNA level, 48 h; actives raise or lower the signal
# Summary of the method: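 Differentiated human HepaRG cells were exposed for 48 h in serum-free induction medium to eight half-log concentrations up to 100 uM in 0.5% DMSO, in duplicate. FASN mRNA was quantified by TaqMan qRT-PCR, normalized to ACTB/GAPDH/POLR2A, and fitted bidirectionally against DMSO.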
# [4] = read-out: Cyclin D2 (CCND2), CCND2 (gene 894); assay: LTEA_HepaRG_CCND2: Life Technologies and Expression Analysis (LTEA) Assay for Cyclin D2 (CCND2) using HepaRG (AID 2283449); settings: mRNA level, 48 h; actives raise or lower the signal;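 further: CCND2 transcript measured by TaqMan qRT-PCR and normalised to three housekeeping genes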
# Summary of the method: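 Chemicals in 0.5% DMSO, eight half-log concentrations from 100 uM top, were applied in duplicate for 48 h to human HepaRG cells in serum-free induction medium. CCND2 mRNA by TaqMan qRT-PCR, normalised to ACTB/GAPDH/POLR2A; bidirectional fit versus DMSO.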
# [5] = read-out: Cyclin Dependent Kinase Inhibitor 1A (CDKN1A), CDKN1A (gene 1026); assay: LTEA_HepaRG_CDKN1A: Life Technologies and Expression Analysis (LTEA) Assay for Cyclin Dependent Kinase Inhibitor 1A (CDKN1A) using HepaRG (AID 2283450); settings: mRNA level, 48 h; actives raise or lower the signal
# Summary of the method: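 Expression quantified by Fluidigm qRT-PCR with ACTB, GAPDH and POLR2A normalization, fitted bidirectionally against 0.5% DMSO. Cells: HepaRG, plated 48 h then treated 48 h in serum-free induction medium, top concentration 100 uM with half-log dilutions.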
# [6] = read-out: Cyclin D1 (CCND1), CCND1 (gene 595); assay: LTEA_HepaRG_CCND1: Life Technologies and Expression Analysis (LTEA) Assay for Cyclin D1 (CCND1) using HepaRG (AID 2283451); settings: mRNA level, 48 h; actives raise or lower the signal;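 on AC50: TaqMan qRT-PCR transcript level normalised to ACTB GAPDH and POLR2A housekeeping genes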
# Summary of the method: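 Expression of CCND1 was quantified by qRT-PCR on Fluidigm arrays using ACTB, GAPDH and POLR2A as reference genes. HepaRG cultures, plated 48 h beforehand, were dosed for 48 h at up to 100 uM (half-log, 8 points) in 0.5% DMSO.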
# [7] = read-out: catalase (CAT), CAT (gene 847); assay: LTEA_HepaRG_CAT: Life Technologies and Expression Analysis (LTEA) Assay for catalase (CAT) using HepaRG (AID 2283452); settings: mRNA level, 48 h; actives raise or lower the signal;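 on AC50: TaqMan qRT-PCR signal normalized to ACTB GAPDH and POLR2A housekeeping genes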
# Summary of the method: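 HepaRG cells in serum-free induction medium, 0.5% DMSO vehicle, exposed 48 h in duplicate over 8 half-log concentrations from 100 uM. CAT mRNA measured by qRT-PCR, normalized to ACTB, GAPDH, POLR2A; bidirectional fit versus DMSO.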
# [8] = read-out: flavin-containing dimethylaniline monooxygenases 3 (FMO3), FMO3 (gene 2328); assay: LTEA_HepaRG_FMO3: Life Technologies and Expression Analysis (LTEA) Assay for flavin-containing dimethylaniline monooxygenases 3 (FMO3) using HepaRG (AID 2283453); settings: mRNA level, 48 h; actives raise or lower the signal
# Summary of the method: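 HepaRG, 48 h exposure, 8-pt half-log series from 100 uM, 0.5% DMSO vehicle, duplicates; FMO3 transcript by Fluidigm TaqMan qRT-PCR, housekeeping-normalized; gain/loss fit vs DMSO.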
# [9] = read-out: Cytochrome P450 (CYP1A1), CYP1A1 (gene 1543); assay: LTEA_HepaRG_CYP1A1: Life Technologies and Expression Analysis (LTEA) Assay for Cytochrome P450 (CYP1A1) using HepaRG (AID 2283454); settings: mRNA level, 48 h; actives raise or lower the signal
# Summary of the method: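 CYP1A1 transcript levels measured by Fluidigm qRT-PCR against three housekeeping genes, 48 h after chemical dosing of human HepaRG cells (highest concentration 100 uM, half-log steps, 0.5% DMSO vehicle). Gain or loss of signal fitted relative to DMSO.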
# [10] = read-out: CFLAR gene, CFLAR (gene 8837); assay: LTEA_HepaRG_CFLAR: Life Technologies and Expression Analysis (LTEA) Assay for CFLAR gene using HepaRG (AID 2283455); settings: mRNA level, 48 h; actives raise or lower the signal
# Summary of the method: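 Differentiated HepaRG cells in serum-free induction medium were exposed 48 h in duplicate to eight half-log concentrations up to 100 uM in 0.5% DMSO; mRNA measured by TaqMan qRT-PCR, normalized to ACTB, GAPDH, POLR2A; bidirectional fitting versus DMSO.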
# [11] = read-out: Forkhead box O1 (FOXO1), FOXO1 (gene 2308); assay: LTEA_HepaRG_FOXO1: Life Technologies and Expression Analysis (LTEA) Assay for Forkhead box O1 (FOXO1) using HepaRG (AID 2283456); settings: mRNA level, 48 h; actives raise or lower the signal
# Summary of the method: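 Differentiated HepaRG cells, in serum-free induction medium with 0.5% DMSO, exposed 48 h in duplicate to 8-point half-log series from 100 uM. FOXO1 mRNA measured by TaqMan qRT-PCR, normalized to ACTB, GAPDH, POLR2A; bidirectional fit versus DMSO.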
# [12] = read-out: Forkhead box O3 (FOXO3), FOXO3 (gene 2309); assay: LTEA_HepaRG_FOXO3: Life Technologies and Expression Analysis (LTEA) Assay for Forkhead box O3 (FOXO3) using HepaRG (AID 2283459); settings: mRNA level, 48 h; actives raise or lower the signal
# Summary of the method: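 Differentiated human HepaRG cells, 48 h post-plating, exposed in duplicate for 48 h in serum-free induction medium; 8-point half-log series from 100 uM in 0.5% DMSO. FOXO3 mRNA by TaqMan qRT-PCR, normalized to ACTB/GAPDH/POLR2A; bidirectional fit versus DMSO.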
# [13] = read-out: ABC Transporter (ABCB1), ABCB1 (gene 5243); assay: LTEA_HepaRG_ABCB1: Life Technologies and Expression Analysis (LTEA) Assay for ABC Transporter (ABCB1) using HepaRG (AID 2283460); settings: mRNA level, 48 h; actives raise or lower the signal
# Summary of the method: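 HepaRG cells exposed in duplicate for 48 h in serum-free induction medium to eight half-log concentrations up to 100 uM in 0.5% DMSO. ABCB1 mRNA quantified by qRT-PCR, normalised to ACTB, GAPDH and POLR2A; fitted bidirectionally versus DMSO.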
# [14] = read-out: growth arrest and DNA damage 45 (GADD45B), GADD45B (gene 4616); assay: LTEA_HepaRG_GADD45B: Life Technologies and Expression Analysis (LTEA) Assay for growth arrest and DNA damage 45 (GADD45B) using HepaRG (AID 2283461); settings: mRNA level, 48 h; actives raise or lower the signal
# Summary of the method: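 Transcript level quantified by Fluidigm TaqMan qRT-PCR with three housekeeping genes for normalization, analyzed for up- or down-regulation against 0.5% DMSO. HepaRG cultures dosed 48 h at eight half-log concentrations up to 100 uM, duplicates.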
# [15] = read-out: ABC Transporter (ABCC3), ABCC3 (gene 8714); assay: LTEA_HepaRG_ABCC3: Life Technologies and Expression Analysis (LTEA) Assay for ABC Transporter (ABCC3) using HepaRG (AID 2283462); settings: mRNA level, 48 h; actives raise or lower the signal
# Summary of the method: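 Transcript level by TaqMan qRT-PCR, normalised to three housekeeping genes, fitted in both directions relative to vehicle. Chemicals tested in duplicate at eight half-log concentrations up to 100 uM for 48 h on HepaRG cells (0.5% DMSO).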
# [16] = read-out: ABC Transporter (ABCC2), ABCC2 (gene 1244); assay: LTEA_HepaRG_ABCC2: Life Technologies and Expression Analysis (LTEA) Assay for ABC Transporter (ABCC2) using HepaRG (AID 2283464); settings: mRNA level, 48 h; actives raise or lower the signal
# Summary of the method: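 Endpoint is ABCC2 transcript level from qRT-PCR, normalized to three housekeeping genes and fitted bidirectionally relative to DMSO. Human HepaRG cells received test chemical for 48 h at up to 100 uM (8 points, half-log steps, 0.5% DMSO), duplicate wells.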
# [17] = read-out: Broad substrate specificity ATP-binding cassette transporter ABCG2 (Homo sapiens) (UniProt Q9UNQ0); assay: LTEA_HepaRG_ABCG2: Life Technologies and Expression Analysis (LTEA) Assay for ABC Transporter (ABCG2) using HepaRG (AID 2283465); settings: mRNA level, 48 h; actives raise or lower the signal
# Summary of the method: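 Differentiated HepaRG cells were exposed for 48 h in serum-free induction medium to 8 half-log concentrations, top 100 uM, in 0.5% DMSO. ABCG2 mRNA was measured by qRT-PCR, normalized to ACTB, GAPDH and POLR2A, with bidirectional fitting versus DMSO.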
# [18] = CEETOX_H295R_TESTO: CeeTox H295R High-throughput Steroidogenesis Assay for Testosterone (TESTO) (AID 2283457); settings: actives raise or lower the signal
# Summary of the method: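 Testosterone secreted into the medium over 48 h by H295R cells (maximum passage 10) was quantified by LC-MS/MS after MTBE extraction. Fitted in both directions against DMSO, with concentrations diluted until MTT viability was ≥70%.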
# [19] = read-out: growth arrest and DNA damage 45 (GADD45A), GADD45A (gene 1647); assay: LTEA_HepaRG_GADD45A: Life Technologies and Expression Analysis (LTEA) Assay for growth arrest and DNA damage 45 (GADD45A) using HepaRG (AID 2283458); settings: mRNA level, 48 h; actives raise or lower the signal
# Summary of the method: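 Differentiated HepaRG cells were exposed in duplicate for 48 h in serum-free induction medium to 8-point half-log concentrations up to 100 uM in 0.5% DMSO. GADD45A mRNA was measured by TaqMan qRT-PCR, normalized to ACTB, GAPDH and POLR2A, with bidirectional fitting versus DMSO.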
# [20] = read-out: ABC Transporter (ABCB11), ABCB11 (gene 8647); assay: LTEA_HepaRG_ABCB11: Life Technologies and Expression Analysis (LTEA) Assay for ABC Transporter (ABCB11) using HepaRG (AID 2283463); settings: mRNA level, 48 h; actives raise or lower the signal
# Summary of the method: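 Differentiated human HepaRG cells in serum-free induction medium, dosed in duplicate for 48 h. Eight-point half-log series from 100 uM in 0.5% DMSO; ABCB11 mRNA by qRT-PCR, normalized to ACTB, GAPDH, POLR2A, fitted bidirectionally versus DMSO.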
# Fatty acid synthase (Homo sapiens), sequence (P49327 whole entry, looked up): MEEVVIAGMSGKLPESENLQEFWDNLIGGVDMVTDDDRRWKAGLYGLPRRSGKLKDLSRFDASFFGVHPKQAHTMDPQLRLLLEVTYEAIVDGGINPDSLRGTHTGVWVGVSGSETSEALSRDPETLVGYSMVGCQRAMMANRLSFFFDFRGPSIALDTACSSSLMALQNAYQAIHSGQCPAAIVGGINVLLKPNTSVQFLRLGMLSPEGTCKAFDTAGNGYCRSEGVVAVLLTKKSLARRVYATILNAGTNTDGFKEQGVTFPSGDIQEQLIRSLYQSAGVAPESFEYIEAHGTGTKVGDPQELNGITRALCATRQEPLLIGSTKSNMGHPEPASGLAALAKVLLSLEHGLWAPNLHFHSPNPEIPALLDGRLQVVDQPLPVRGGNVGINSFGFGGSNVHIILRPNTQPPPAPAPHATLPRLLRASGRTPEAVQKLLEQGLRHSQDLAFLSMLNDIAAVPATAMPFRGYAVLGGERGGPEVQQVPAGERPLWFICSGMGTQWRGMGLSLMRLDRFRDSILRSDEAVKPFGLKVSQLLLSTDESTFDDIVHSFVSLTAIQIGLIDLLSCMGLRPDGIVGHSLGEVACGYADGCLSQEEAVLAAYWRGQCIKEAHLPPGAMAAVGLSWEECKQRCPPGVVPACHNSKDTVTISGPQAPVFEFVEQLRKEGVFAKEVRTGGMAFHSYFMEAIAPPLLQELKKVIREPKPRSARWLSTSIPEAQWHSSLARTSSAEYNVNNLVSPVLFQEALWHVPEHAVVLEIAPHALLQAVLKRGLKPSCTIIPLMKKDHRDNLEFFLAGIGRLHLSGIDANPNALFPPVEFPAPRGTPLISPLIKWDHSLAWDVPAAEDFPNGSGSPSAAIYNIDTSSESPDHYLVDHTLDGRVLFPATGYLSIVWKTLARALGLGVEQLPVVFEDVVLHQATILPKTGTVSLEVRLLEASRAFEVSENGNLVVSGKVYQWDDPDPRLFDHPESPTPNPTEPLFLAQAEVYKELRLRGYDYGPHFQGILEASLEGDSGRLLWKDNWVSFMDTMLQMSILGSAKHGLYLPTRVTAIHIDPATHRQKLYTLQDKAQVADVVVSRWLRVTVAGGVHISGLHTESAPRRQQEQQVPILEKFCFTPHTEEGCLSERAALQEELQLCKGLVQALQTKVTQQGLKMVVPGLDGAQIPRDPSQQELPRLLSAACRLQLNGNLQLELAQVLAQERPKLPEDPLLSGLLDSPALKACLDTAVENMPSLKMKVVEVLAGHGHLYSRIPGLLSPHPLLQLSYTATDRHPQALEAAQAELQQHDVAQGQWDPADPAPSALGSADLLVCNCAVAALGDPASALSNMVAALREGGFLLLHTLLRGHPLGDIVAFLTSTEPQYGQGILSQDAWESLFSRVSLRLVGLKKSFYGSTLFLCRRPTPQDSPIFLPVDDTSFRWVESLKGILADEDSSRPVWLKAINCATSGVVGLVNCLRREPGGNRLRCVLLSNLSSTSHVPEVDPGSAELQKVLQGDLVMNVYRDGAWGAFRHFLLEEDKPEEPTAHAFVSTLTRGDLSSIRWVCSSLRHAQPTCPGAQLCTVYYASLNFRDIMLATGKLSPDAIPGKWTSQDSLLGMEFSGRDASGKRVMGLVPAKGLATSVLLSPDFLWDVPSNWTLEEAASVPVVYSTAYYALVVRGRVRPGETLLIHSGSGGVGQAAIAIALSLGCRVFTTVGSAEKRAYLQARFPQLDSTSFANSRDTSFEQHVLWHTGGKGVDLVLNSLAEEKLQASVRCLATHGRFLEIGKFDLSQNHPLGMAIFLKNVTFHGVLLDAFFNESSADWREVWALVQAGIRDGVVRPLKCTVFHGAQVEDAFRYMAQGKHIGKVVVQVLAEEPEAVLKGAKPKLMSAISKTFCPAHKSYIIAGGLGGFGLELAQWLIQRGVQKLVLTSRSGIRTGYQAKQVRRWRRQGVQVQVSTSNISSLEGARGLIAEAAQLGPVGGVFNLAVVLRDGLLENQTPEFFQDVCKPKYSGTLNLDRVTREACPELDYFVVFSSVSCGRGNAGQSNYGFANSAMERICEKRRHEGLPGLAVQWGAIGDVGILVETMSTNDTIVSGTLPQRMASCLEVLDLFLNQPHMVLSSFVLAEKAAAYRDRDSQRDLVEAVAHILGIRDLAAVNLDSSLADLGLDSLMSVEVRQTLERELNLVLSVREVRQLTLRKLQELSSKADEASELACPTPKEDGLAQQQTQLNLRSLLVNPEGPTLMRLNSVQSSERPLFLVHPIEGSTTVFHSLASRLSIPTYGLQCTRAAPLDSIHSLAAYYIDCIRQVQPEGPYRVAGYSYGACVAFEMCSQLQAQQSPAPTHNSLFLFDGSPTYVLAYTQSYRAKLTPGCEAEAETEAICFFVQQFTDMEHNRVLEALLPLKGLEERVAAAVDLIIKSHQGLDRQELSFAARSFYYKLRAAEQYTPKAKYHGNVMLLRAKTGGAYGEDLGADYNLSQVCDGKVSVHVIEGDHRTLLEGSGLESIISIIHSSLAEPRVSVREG
# Broad substrate specificity ATP-binding cassette transporter ABCG2 (Homo sapiens), sequence (Q9UNQ0 whole entry, looked up): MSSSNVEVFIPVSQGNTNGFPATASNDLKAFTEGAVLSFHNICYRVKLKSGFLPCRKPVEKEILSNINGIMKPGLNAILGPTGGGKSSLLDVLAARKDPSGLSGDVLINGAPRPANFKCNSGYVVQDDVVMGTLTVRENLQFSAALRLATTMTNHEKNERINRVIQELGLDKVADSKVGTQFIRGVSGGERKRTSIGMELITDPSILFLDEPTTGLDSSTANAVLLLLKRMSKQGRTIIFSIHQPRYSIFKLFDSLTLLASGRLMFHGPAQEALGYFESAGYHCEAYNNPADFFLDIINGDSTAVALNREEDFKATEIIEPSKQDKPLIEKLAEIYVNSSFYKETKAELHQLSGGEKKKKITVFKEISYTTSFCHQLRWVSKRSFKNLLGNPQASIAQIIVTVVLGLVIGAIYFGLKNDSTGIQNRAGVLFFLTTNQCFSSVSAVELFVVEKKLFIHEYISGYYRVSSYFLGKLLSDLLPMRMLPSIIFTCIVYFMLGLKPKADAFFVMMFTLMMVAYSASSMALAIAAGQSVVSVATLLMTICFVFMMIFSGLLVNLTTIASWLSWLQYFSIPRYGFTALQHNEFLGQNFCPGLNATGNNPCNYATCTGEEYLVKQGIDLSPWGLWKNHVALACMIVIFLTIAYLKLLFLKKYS
compound,measurement,setting,value
Oc1ccc2ccc3cccc4ccc1c2c34,outcome,[1],inactive
same,outcome,[2],inactive
same,outcome,[3],inactive
same,outcome,[4],inactive
same,outcome,[5],inactive
same,outcome,[6],inactive
same,outcome,[7],inactive
same,outcome,[8],inactive
same,AC50,[9],27.5 µM (active)
same,outcome,[10],inactive
same,outcome,[11],inactive
same,outcome,[12],inactive
same,outcome,[13],inactive
same,outcome,[14],inactive
same,outcome,[15],inactive
same,outcome,[16],inactive
same,AC50,[17],11.9 µM (active)
CC(C)N(Cc1ccccc1)C(=O)C(C)(C)C,outcome,[1],inactive
same,outcome,[2],inactive
same,outcome,[3],inactive
same,outcome,[4],inactive
same,outcome,[5],inactive
same,outcome,[6],inactive
same,outcome,[7],inactive
same,outcome,[8],inactive
same,AC50,[9],50 µM (active)
same,outcome,[11],inactive
same,outcome,[18],inactive
same,outcome,[19],inactive
same,outcome,[12],inactive
same,outcome,[13],inactive
same,outcome,[14],inactive
same,outcome,[15],inactive
same,AC50,[16],50 µM (active)
same,outcome,[17],inactive
CCCCCOC(=O)c1ccccc1C(=O)OCCCCC,outcome,[1],inactive
same,outcome,[2],inactive
same,outcome,[3],inactive
same,outcome,[4],inactive
same,outcome,[5],inactive
same,outcome,[6],inactive
same,outcome,[7],inactive
same,outcome,[8],inactive
same,AC50,[9],18 µM (active)
same,outcome,[10],inactive
same,outcome,[11],inactive
same,outcome,[19],inactive
same,outcome,[12],inactive
same,outcome,[13],inactive
same,outcome,[14],inactive
same,outcome,[15],inactive
same,outcome,[20],inactive
same,outcome,[16],inactive
same,outcome,[17],inactive
Nc1ccc(N=Nc2ccccc2)cc1,AC50,[1],75.6 µM (active)
same,AC50,[2],13 µM (active)
same,AC50,[3],21.6 µM (active)
same,AC50,[5],11.2 µM (active)
same,AC50,[6],28.8 µM (active)
same,AC50,[7],14.9 µM (active)
same,AC50,[8],19.1 µM (active)
same,AC50,[9],35.8 µM (active)
same,AC50,[10],20.8 µM (active)
same,AC50,[11],30.9 µM (active)
same,AC50,[12],18.4 µM (active)
same,AC50,[13],15.5 µM (active)
same,AC50,[14],29 µM (active)
same,AC50,[16],13.2 µM (active)
same,AC50,[17],13 µM (active)
